Only a selection was taken, and hits are over-represented in it overall.
AmpC inh no detg: blocks E. coli AmpC beta-lactamase in detergent-free assay | P00811 | AmpC nitrocefin hydrolysis, absorbance 480 nm, 0.0001% Triton | Potency, µM (top dose mostly 57.1 µM), without a hit: at the highest dose activity change, negative = inhibition, actives largely listed as inhibitors | 330,000 compounds, 0.52% hits;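 further: plate controls were no compound for no effect and no enzyme for full effect; nearly all actives have a fitted effect of over 20% in size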
Target sequence (P00811 whole entry, looked up): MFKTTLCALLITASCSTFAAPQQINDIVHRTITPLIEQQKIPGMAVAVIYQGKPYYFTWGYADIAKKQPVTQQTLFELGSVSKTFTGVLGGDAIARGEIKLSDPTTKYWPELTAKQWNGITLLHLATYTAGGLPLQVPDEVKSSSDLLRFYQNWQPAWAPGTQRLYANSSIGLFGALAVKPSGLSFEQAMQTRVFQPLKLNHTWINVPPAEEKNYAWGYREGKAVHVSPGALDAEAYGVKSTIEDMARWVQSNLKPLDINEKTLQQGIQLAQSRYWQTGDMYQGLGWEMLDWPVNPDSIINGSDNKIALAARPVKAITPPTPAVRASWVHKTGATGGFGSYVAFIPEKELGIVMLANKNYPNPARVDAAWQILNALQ
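AmpC (5.3 nM in the dispensed reagent) in 20 mM phosphate pH 7.0 with 0.01% (detergent screen) or 0.0001% Triton X-100 was preincubated with compounds for 15 min at room temperature. Nitrocefin was then added from an 800 uM solution, and hydrolysis was followed at 480 nm.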
AmpC detergent: blocks E. coli AmpC beta-lactamase in detergent assay; P00811; AmpC hydrolysis of nitrocefin, absorbance 480 nm, 0.01% Triton; Potency, µM (highest dose often 114 µM), for the others: at the top dose activity change, negative = inhibition, most hits filed as inhibitors; 370,000 compounds, 0.041% hits; AID 485294;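 further: 0% = no-compound wells and -100% = no-enzyme wells; nearly all actives have a fitted effect of over 25% in size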
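20 mM phosphate pH 7.0 + 0.01% (detergent screen) or 0.0001% Triton X-100; 5.3 nM AmpC reagent; cpd preinc 15 min RT; nitrocefin (800 uM stock) to start; A480 q20 s × 4 min; Activity was normalised to no-enzyme and no-compound control wells.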
* hit, by the source's call; ? = inconclusive; . = no result given. The call rests on the fitted dose curve; in most records, active means well fitted curve in the direction sought with a large enough effect; inconclusive means small, poorly fitted or top-dose-only effect, or another doubt; inactive means no such curve, though single readings can be large; an effect the other way counts as inactive or inconclusive. Potency means the concentration at half of the fitted maximal effect.

SMILES	AmpC inh no detg	AmpC detergent
COc1ccccc1-c1cn[nH]c1-c1ccc(OCc2ccc([N+](=O)[O-])cc2)cc1O	-19.9%	?
COc1ccc(OCC(=O)Nc2ccc(C)c(S(=O)(=O)N(C)C)c2)cc1	-34.1%	-0.6%
Cc1ccc(C(C)C)c(OCc2ccc(C(=O)N/N=C/c3ccc(O)c(O)c3)cc2)c1	-18.6%	17.2%
CCC(=O)Nc1ccc(Cl)c(NC(=O)c2cccnc2)c1	-17.0%	-13.6%
COc1ccc(OC)c(N2C(=O)/C(=C/c3ccco3)C(=O)NC2=S)c1	17.8µM*	50.1µM*
O=S(=O)(NCc1cn2ccsc2n1)c1cccs1	-10.3%	-8.9%
O=C(N/N=C/c1ccoc1)c1cc(Br)ccc1O	7.94µM*	-8.5%
Cc1ccc(C(C)C)c(OCc2ccc(C(=O)N/N=C/c3cccc(O)c3O)cc2)c1	8.91µM*	-9.8%
C=CCN(c1ccccc1)S(=O)(=O)c1cccc(C(=O)Nc2nc3ccccc3[nH]2)c1	10µM*	-12.1%
O=C(Nc1nc2ccccc2n1CCOc1ccccc1)c1ccco1	-13.4%	-12.9%
CSc1ccc(/C=C/c2nc3ccccc3n2S(=O)(=O)c2ccc(Br)cc2)cc1	.	-4.5%
COc1ccc(-c2nn(C)c3sc(C(=O)Nc4cc(OC)c(OC)c(OC)c4)cc23)cc1OC	.	-3.0%
CC1=C(C(=O)NCc2ccccn2)C2(CCC(C)CC2)OC1=O (stereo not given)	2.82µM*	?
COc1ccc2c(c1)c1c(c(=O)n(CCc3ccccc3)c(=O)n1Cc1cccc(F)c1)n2C	.	16.9%
CCCC1=C/C(=C/c2ccc(-c3ccccc3OC)o2)C(=O)O1	31.6µM*	?
CC(C)=CCc1c(O)cc2oc3c(CC=C(C)C)c(O)c(O)c(CC=C(C)C)c3c(=O)c2c1O	14.1µM*	6.5%
CCCOc1cccc(C(=O)N(Cc2ccc(C)o2)C2CCS(=O)(=O)C2)c1 (stereo not given)	.	16.4%
C/C(=N\NC(=O)c1ccc(NS(=O)(=O)c2cccs2)cc1)c1ccccc1	-40.4%	2.3%
Fc1cccc(CNc2ncnc3ccc(-c4cccnc4)cc23)c1	-33.9%	?
COc1ccccc1C(=O)NNC(=O)c1ccc(C)cc1	-9.3%	2.2%
O=C(CSc1ccc(Br)c2cccc(Cl)c12)Nc1ccc(S(=O)(=O)Nc2nccs2)cc1	2.51µM*	2.1%
Cc1ccc(O)c(C(=O)CC(=O)c2cccc(F)c2)c1	20µM*	-5.1%
Cc1ccccc1-c1nc2cc(NC(=O)COc3ccc(F)cc3)ccc2o1	.	3.5%
Cc1ccc(S(=O)(=O)N(C)C)cc1NC(=O)CCc1c[nH]c2ccccc12	-33.8%	0.9%
CCOC(=O)c1sc(NC(=O)C2CC2)cc1C	-24.0%	-7.2%
SMILES	AmpC inh no detg	AmpC detergent
COc1cccc(N2CC(NC(=O)CCCc3ccccc3)CC2=O)c1 (stereo not given)	.	-1.7%
C#CCn1cc(/C=N/NC(=O)c2cc3ccccc3o2)c2ccccc21	28.2µM*	?
O=C(CCCCCNC(=S)Nc1ccccc1)C[N+](=O)[O-]	-38.4%	-3.0%
CCCN(c1ccc(OCC)cc1)c1ncnc2nc[nH]c12	0.708µM*	?
O=C(CSc1nc2ccccc2n1CCc1ccccc1)N1CCOCC1	81.2%	-18.0%
COc1ccc(Cn2c(SCc3ccc(C(=O)NC(C)C)cc3)nc3cccnc32)cc1	.	27.1%
CN1CCN(c2cc(=O)n(Cc3ccc(F)cc3)c(=O)[nH]2)CC1	0.562µM*	2.1%
Cc1sc2ncn(CC(=O)N(C)c3ccc(C(C)C)cc3)c(=O)c2c1S(=O)(=O)N1CCC(C)CC1	.	-0.7%
CCc1nn(CC(=O)N2CCCCC2)c(=O)c2cc3sccc3n12	.	1.1%
O=C(COC(=O)CCN1C(=O)/C(=C\C=C\c2ccccc2)SC1=S)Nc1ccc(Br)cc1	17.8µM*	3.0%
CCOC(=O)c1c(C)[nH]c(=S)c(C#N)c1-c1ccc(OC)cc1	-50.9%	?
Cc1c(Cl)cccc1NC(=O)CC(c1ccc(F)cc1)N1Cc2ccccc2C1=O (stereo not given)	.	2.4%
O=C(O)/C(=C\c1cccc(F)c1)c1ccc(S(=O)(=O)N2CCCC2)s1	-14.3%	1.1%
CCCSc1ncc(Cl)c(C(=O)Nc2sc3c(c2C(=O)NCC)CCCC3)n1	.	-1.6%
Cc1nc2ccc(S(=O)(=O)N(C)CC(=O)Nc3ccc(Br)c(C)c3)cc2s1	.	-0.1%
CCC[n+]1c2ccccc2cc2ccccc21	-21.5%	?
CCc1ccc(NC(=O)C2=CC(c3cccs3)=NS(=O)(=O)N2C)cc1	17.8µM*	-10.1%
O=C(CCSCc1cnn(-c2ccccc2)c1-n1cccc1)NCc1ccccc1Cl	.	-5.3%
